Over roughly 39,000 sequences, “fluorescence intensity (a.u.)” has its median near 4,300; the highest 2% begin near 39,000. Many of the other results were omitted from the sample, so the highest values are more common in it than they were.

This experiment deals with T1, OsSMF1 (Oryza sativa, UniProt Q6ZLB0 1-436).
T1 sequence: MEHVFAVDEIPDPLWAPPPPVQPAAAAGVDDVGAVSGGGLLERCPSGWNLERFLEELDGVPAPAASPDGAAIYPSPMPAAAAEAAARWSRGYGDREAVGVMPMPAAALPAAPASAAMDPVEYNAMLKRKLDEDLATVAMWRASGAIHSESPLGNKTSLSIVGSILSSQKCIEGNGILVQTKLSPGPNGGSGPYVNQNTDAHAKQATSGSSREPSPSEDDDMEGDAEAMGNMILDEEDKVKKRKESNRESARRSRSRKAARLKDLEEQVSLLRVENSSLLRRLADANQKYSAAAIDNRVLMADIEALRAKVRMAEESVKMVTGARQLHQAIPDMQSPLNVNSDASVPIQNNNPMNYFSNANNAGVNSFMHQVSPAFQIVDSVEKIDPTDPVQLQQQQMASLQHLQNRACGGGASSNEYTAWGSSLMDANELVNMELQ
In words: protein-binding microarray (RPBM); PBS, 2% BSA, 51.3 ng/ul salmon testes DNA, 50 uM zinc acetate, 200 nM TF, 25 C, 1 h; high values mean tight binding. As to conditions: protein: recombinant; tags: N-terminal polyhistidine and DsRed monomer fusion (pET32a); chain copies: 2; label: CyDye5-dUTP incorporated in the synthesized complementary strand; 3' TTTTT single-stranded linker to array surface; dsDNA, one strand shown. The gist of the method:
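Transcription factors, each fused N-terminally to a polyhistidine tag and DsRed, were expressed in E. coli BL21-CodonPlus and purified on Ni–NTA. A custom Agilent array was made double-stranded by primer extension with Cy5-dUTP and blocked with 2% BSA. It was incubated with 200 nM protein in PBS, 2% BSA, salmon testes DNA and 50 µM zinc acetate at 25 °C for 1 h, then washed. The binding signal is per-feature fluorescence intensity (arbitrary units) read on an Axon 4000B scanner.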
Consider “CGCGCCATCGGCACGCTGGGCCAACACGGCACGGTGGACCCGGAGTCACCTAGTGCAG”, for which the binding signal is 3820 fluorescence intensity (a.u.). With “GGACACACACCCACACGCGCATCCATCCATCCATCCATCCCGGAGTCACCTAGTGCAG”, the binding signal is 3220 fluorescence intensity (a.u.). As for “CACGAGCTGGTGGGCATCGAGGACTCCACACACGCGCATCCGGAGTCACCTAGTGCAG”, the binding signal was 42800 fluorescence intensity (a.u.). As to “GGTGTGGCGTGAGCGTGACACGGTGTCAACTGTCAAGTGTCGGAGTCACCTAGTGCAG”, the binding signal was 3400 fluorescence intensity (a.u.). As to “TGCCCGGCTCGGCTACCCCGTCGCCACCGCCGTTCGTTTCCGGAGTCACCTAGTGCAG”, the binding signal was 3190 fluorescence intensity (a.u.). Take “TCTCGCCTACCACCAAGCTCATCTCGTTTCGTTAGCTACCCGGAGTCACCTAGTGCAG”: the binding signal was 41600 fluorescence intensity (a.u.). The figure for “AATAGCTCTCTCCTCAGTCTCTCACGGCCTCATCACCACCCGGAGTCACCTAGTGCAG” is 3170 fluorescence intensity (a.u.); for “GTTTTGACCCGGTTTTGGTCTACGTGGCGCTGAGTCAGCGCGGAGTCACCTAGTGCAG” it is 29900 fluorescence intensity (a.u.); for “GGTCCCTCAGCGGTTTTGGCTGACGTGGCGCATACGTGGCCGGAGTCACCTAGTGCAG” it is 51700 fluorescence intensity (a.u.). As for “TTTAGATGGCGGTTTTGGCTGACGTGGCGTCTACGTGACGCGGAGTCACCTAGTGCAG”, the binding signal was 30700 fluorescence intensity (a.u.). As for “GACCCCGGTTTTGTCCCACGTGGCGGCTGACTCAGCGTGGCGGAGTCACCTAGTGCAG”, the binding signal was 22500 fluorescence intensity (a.u.). As to “AGGCGGTTTTGGCTGATGTGGCGTCTACGTGGCTTGTTTGCGGAGTCACCTAGTGCAG”, the binding signal was 25300 fluorescence intensity (a.u.).

Turning to “TGGCGGTTTGGAAGGCGGTTTTGGCTGACGTGGCGTCTACCGGAGTCACCTAGTGCAG”, the binding signal was 43800 fluorescence intensity (a.u.). Take “GATCTCCTTTACACGTGATGTTGACGTGGCGTTTAGGTGGCGGAGTCACCTAGTGCAG”: the binding signal was 26500 fluorescence intensity (a.u.). With “GGAAGCGCCAGCCAGCGCTCGCCGTTGTCACCTGTCACACCGGAGTCACCTAGTGCAG” the figure was 3480 fluorescence intensity (a.u.); with “TACAGATCGATGCGACACTCTGACACGTTACGCTCTCTCTCGGAGTCACCTAGTGCAG”, 6440 fluorescence intensity (a.u.). For the sequence “TTGTGATGTCCATGTCACATGCAGTCCATTAAGGCCCTTGCGGAGTCACCTAGTGCAG”, the binding signal was 5190 fluorescence intensity (a.u.). With “GTTGTTGTTCTTGGATGTGAATGTGAATAATGTGATGTTTCGGAGTCACCTAGTGCAG”, the binding signal is 3350 fluorescence intensity (a.u.). The figure for “TGTGGTGGCGAGCGGCACGGAGGCGGGGCGGTGGAGGGAGCGGAGTCACCTAGTGCAG” is 3980 fluorescence intensity (a.u.); for “TAGAGGCAAGCACGACCAATGAGGACATAGGGAATGGTTCCGGAGTCACCTAGTGCAG” it is 9700 fluorescence intensity (a.u.); for “CAGTGCTAGGGAAGCGACCAATGATGGATAGTGGGAGGCACGGAGTCACCTAGTGCAG” it is 45600 fluorescence intensity (a.u.). On to “CTGTGCCGCTCGCTCGTTCGCTCTGTGACTGTACGTACATCGGAGTCACCTAGTGCAG”, for which the binding signal was 4590 fluorescence intensity (a.u.). For the sequence “TTGTCGCGATGTGCCCCTTCTACGGGGTGCCACGTCACATCGGAGTCACCTAGTGCAG”, the binding signal was 39500 fluorescence intensity (a.u.). Regarding “CCACATCGGATGCCACGTCAGCCCTAGCCACATCAGCGCACGGAGTCACCTAGTGCAG”, the binding signal was 38500 fluorescence intensity (a.u.). With “GTGTGGGGCCACGTCACAGTGGGCCCCATATGTCGGTGGGCGGAGTCACCTAGTGCAG”, the binding signal was 12700 fluorescence intensity (a.u.). Turning to “GTTCGGTTTCGCGGTCAAGCGCGTGACGTGAGGTCGCCCACGGAGTCACCTAGTGCAG”, the binding signal is 5720 fluorescence intensity (a.u.). Regarding “CAGCAGCAGCAGCAGCCGCCGCCTCCGTCCGTCCGTCCGTCGGAGTCACCTAGTGCAG”, the binding signal was 3230 fluorescence intensity (a.u.). The figure for “TGTGCCCTCTCCGTTCGATCCAGGAAAATGATAGTGTGATCGGAGTCACCTAGTGCAG” is 50200 fluorescence intensity (a.u.). As to “TTCGTGTGCCTAGGAAAATGGTATCCAAACCCCTCAAAATCGGAGTCACCTAGTGCAG”, the binding signal is 4190 fluorescence intensity (a.u.). With “GAGAAATGACGACACATCCTCTCGAGTGATCAGGATCCGTCGGAGTCACCTAGTGCAG”, the binding signal was 3590 fluorescence intensity (a.u.). As for “TCACATCCGAGCTGAGCTCCTGACACAGTGACACTACTGGCGGAGTCACCTAGTGCAG”, the binding signal is 4310 fluorescence intensity (a.u.). Turning to “ATTCACTGGAGGTGGTGCATCAGCATCACCAAAGCTAGCACGGAGTCACCTAGTGCAG”, the binding signal was 3970 fluorescence intensity (a.u.).

As to “AATCAAACTTTCAATTTTAGCGTGAACTAAACACACCCTTCGGAGTCACCTAGTGCAG”, the binding signal was 3680 fluorescence intensity (a.u.).

Consider “TGAAAATCGCATACTAATTAGCTATTAGTCATGAGCTCTTCGGAGTCACCTAGTGCAG”, for which the binding signal was 3590 fluorescence intensity (a.u.). With “GACACAAACAAAATCGAGAAGATGGCATACCTACCATACACGGAGTCACCTAGTGCAG”, the binding signal was 22800 fluorescence intensity (a.u.). As to “CACATCGTTGCCAATGTTGCCACGTACCAAGGTCATATGGCGGAGTCACCTAGTGCAG”, the binding signal is 9400 fluorescence intensity (a.u.). With “TTAGCTGGGATGAATTGGGAATGGCTGATGATTCATTGCTCGGAGTCACCTAGTGCAG”, the binding signal was 3790 fluorescence intensity (a.u.). “TTAGCAAGTGCCTATGTGAGGATATAGCAATATTTCAATGCGGAGTCACCTAGTGCAG”: the binding signal is 42200 fluorescence intensity (a.u.). In the case of “GTTCAATTCCTGCTGGATGCACGTGAACCGGAACGTTCCACGGAGTCACCTAGTGCAG”, the binding signal was 52000 fluorescence intensity (a.u.). Consider “TCGAAAACTTTTCAGCCACGTGATGTTGGCAATCGCTGTTCGGAGTCACCTAGTGCAG”, for which the binding signal was 7190 fluorescence intensity (a.u.). Take “AAGAGGATCGCAATCGTGAAAACTTCGCAAGTGTTCAGAACGGAGTCACCTAGTGCAG”: the binding signal is 59100 fluorescence intensity (a.u.). Regarding “CCCCAATCCTCGCATGCCAACTCACCTGTGTTGCTTTTGCCGGAGTCACCTAGTGCAG”, the binding signal is 7550 fluorescence intensity (a.u.).

These data come from publication PMC7819943, “Rice protein-binding microarrays: a tool to detect cis-acting elements near promoter regions in rice”.
